Measured values taken from PubChem BioAssay AID430 (Sanford-Burnham Center for Chemical Genomics, 2006).
In all, about 63,000 compounds went through this assay and about 1,100 (1.7%) were called active. The sample holds actives, similar compounds and a random draw of the others, so the mix is not that of the screen. Rule as the data show it: active = cytotoxicity above about 50%; inactive = the rest. Potency and affinity values are given separately.

Test: cytotoxicity in HPDE-C7 cells, cell-based, fluorescence, HTS (AID 430);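 also: cells exposed to compound for 48 hours before viability readout; 0% = vehicle and 100% = reference cytotoxic drug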
Conditions: HPDE-C7 pancreatic duct cells viability, at 10 µM, hits give high values
In the case of `O=C1SC(SCc2ccccc2)=N/C1=C\c1ccco1`, the cytotoxicity is reported as 2.6% (inactive). In the case of `COc1cccc(-n2ccnc2SCC(=O)Nc2cc(OC)ccc2OC)c1`, the cytotoxicity is reported as -21% (inactive). For `Nc1nonc1C(=O)NCCN=Cc1cc(Cc2ccccc2)cc(Br)c1O`, the cytotoxicity was 87.2% (active). In the case of `O=C(Nc1ccc(CN2CCOCC2)cc1)c1cc2ccccc2o1`, the cytotoxicity is reported as -0.1% (inactive). In the case of `O=S(=O)(NCC1CC1)c1cccc(S(=O)(=O)N2CCCC2)c1`, the cytotoxicity is reported as -7.4% (inactive). For `COc1ccc(CCNC(=O)CN2CCN(c3cccc(Cl)c3)CC2)cc1OC`, the cytotoxicity was 1.7% (inactive). In the case of `CCN(CC)c1ccc2cc(-c3nc4ccccc4n3C)c(=O)oc2c1`, the cytotoxicity is reported as 67% (active). For `COc1ccc(C(C)=O)c2c(O)cccc12`, the cytotoxicity was 9.1% (inactive). For `COCCNC(=O)C(C)OC(=O)c1cc2occc2n1C` (centres undefined), the cytotoxicity was -3.5% (inactive). With `O=C1NC(c2ccc3c(c2)OCO3)Nc2ccccc21` (centres undefined) the cytotoxicity was 10.6% (inactive). For `CC1=C(C)C(=O)NC(Nc2nc(C)c3cc(C)cc(C)c3n2)N1` (centres undefined), the cytotoxicity was 86.5% (active). For `Cc1cc(NC(=O)CCN2C(=O)c3ccccc3C2=O)no1`, the cytotoxicity was -2.5% (inactive). In the case of `COc1ccc(-n2c(Cc3cccn3C)nnc2SCC(=O)NCc2ccco2)cc1`, the cytotoxicity is reported as -5% (inactive). In the case of `FC(F)(F)c1cc(-c2ccco2)nc(NCc2ccccc2)n1`, the cytotoxicity is reported as 9.1% (inactive). For `O=C(CCCOc1ccc(Cl)cc1)N1CCOCC1`, the cytotoxicity was -10.1% (inactive). In the case of `CCN(CC)C(=O)CSC(=Nc1ccccc1F)NC#N`, the cytotoxicity is reported as 3.7% (inactive). With `Cc1ccc(C)c(N2CCN(C(c3ccncc3)c3nnnn3Cc3ccccc3)CC2)c1` (centres undefined) the cytotoxicity was 27.4% (inactive). For `O=C(NCCCN1CCN(CCCNC(=O)c2ccc(F)cc2)CC1)c1ccc(F)cc1`, the cytotoxicity was -6.2% (inactive). For `CC1(C)Cc2c(c(N3CCCC3)nc3sc4c(N5CCN(CCO)CC5)ncnc4c23)CO1`, the cytotoxicity was 60.5% (active). In the case of `Cc1nc(SCC(=O)NCc2ccco2)c2c3c(sc2n1)CCCC3`, the cytotoxicity is reported as -4.3% (inactive). In the case of `O=C(O)C1C2C=CC3(CN(Cc4ccncc4)C(=O)C13)O2` (centres undefined), the cytotoxicity is reported as -13.4% (inactive). In the case of `c1coc(-c2nnc(SCc3nc4ccccc4[nH]3)o2)c1`, the cytotoxicity is reported as 65.9% (active). In the case of `COc1ccccc1CC(NC(C)=O)C(=O)NC1CCN(c2nnnn2-c2ccccc2)CC1` (centres undefined), the cytotoxicity is reported as -2.9% (inactive). In the case of `Oc1ccc(Br)cc1-c1cc(-c2ccccc2F)[nH]n1`, the cytotoxicity is reported as 12.4% (inactive). In the case of `COc1cc(CNc2ccc(C)c(C)c2)cc(OC)c1OC`, the cytotoxicity is reported as 46.9% (inactive). For `COc1ccccc1N1CCN(c2nc(-c3ccccc3)cc(C(F)(F)F)n2)CC1`, the cytotoxicity was 10.1% (inactive). In the case of `COCC(=O)Nc1cc(OC)c(Cl)cc1OC`, the cytotoxicity is reported as -1.4% (inactive). With `N#Cc1c(N)oc(-c2ccccc2)c1-c1ccccc1` the cytotoxicity was -7.1% (inactive). In the case of `CC(=O)c1ncnn1CC(=O)c1ccc(Cl)cc1Cl`, the cytotoxicity is reported as 13.6% (inactive). For `Cc1nc2ccccc2c2oc(C(=O)N3CCc4ccccc43)cc12`, the cytotoxicity was 0.3% (inactive). For `CCCn1c(C)nc2c(c1=O)c1nc3ccccc3nc1n2CCC1=CCCCC1`, the cytotoxicity was -0.4% (inactive). In the case of `O=C(CC1c2ccccc2Oc2ccccc21)NCc1ccco1`, the cytotoxicity is reported as -3.4% (inactive). With `COc1ccc(NC(=O)C2CC(c3ccc(OC)c(OC)c3)=NO2)cc1OC` (centres undefined) the cytotoxicity was -6.6% (inactive). In the case of `COc1cccc(C2=Nn3c(nnc3-c3ccccc3O)SC2)c1`, the cytotoxicity is reported as -36.1% (inactive). In the case of `CCCCCC(=O)Nc1ccc2oc(-c3cncc(Br)c3)nc2c1`, the cytotoxicity is reported as -3.1% (inactive). In the case of `O=C(CSc1nc2ccccc2c(=O)n1CCC(=O)N1CCCCC1)NCc1ccccc1`, the cytotoxicity is reported as -24.2% (inactive). For `Cc1cc2n(n1)C(c1ccc(O)cc1)Nc1ccccc1-2` (centres undefined), the cytotoxicity was 7.9% (inactive). With `COc1cc(CCC(=O)OCC(=O)Nc2ncc(Cl)cc2Cl)cc(OC)c1OC` the cytotoxicity was -7.2% (inactive). For `Cc1c(/C=N/n2cnnc2)c2ccccc2n1C`, the cytotoxicity was 5.2% (inactive). In the case of `Cc1ccccc1N=C1NC(=O)CS1`, the cytotoxicity is reported as -24.1% (inactive). In the case of `CC1CCCCN1S(=O)(=O)c1ccc(NC(=O)c2cccs2)cc1` (centres undefined), the cytotoxicity is reported as 52.1% (active). For `COCCOC(=O)c1[nH]c2c(c1C)C(=O)CC(c1ccccc1)C2` (centres undefined), the cytotoxicity was 50.6% (active). In the case of `CC(=O)Nc1cccc(-c2nc3ccc(NC(C)=O)cc3[nH]2)c1`, the cytotoxicity is reported as 9.5% (inactive). In the case of `Cc1ccc(-c2nnn(CC(=O)N(Cc3cccs3)C(C(=O)NC(C)(C)C)c3ccco3)n2)o1` (centres undefined), the cytotoxicity is reported as -3.6% (inactive). In the case of `O=C(Nc1nnc(-c2cccs2)o1)c1ccco1`, the cytotoxicity is reported as -23% (inactive). In the case of `O=S(=O)(Nc1ccc2c(c1)OCO2)c1cccs1`, the cytotoxicity is reported as 15.6% (inactive). For `CC(=O)N1CC=C2C(C#N)=C(N)C(C#N)(C#N)[C@H](c3ccoc3)[C@H]2C1`, the cytotoxicity was 9.7% (inactive). With `COc1ccc(C2=Nn3c(nnc3-c3ccccn3)SC2)cc1OC` the cytotoxicity was -0.7% (inactive). In the case of `Cc1cccc2sc(NC(=O)CN(C)S(=O)(=O)c3cccs3)nc12`, the cytotoxicity is reported as 14.9% (inactive). For `Nc1nc2n(n1)C(c1cccc(Cl)c1)CC(c1ccc(F)cc1)N2` (centres undefined), the cytotoxicity was 10.8% (inactive). For `CN1CCCN(CC(O)COCc2cccs2)CC1` (centres undefined), the cytotoxicity was 0.9% (inactive). For `COc1ccc(C(=O)NC2CCN(C(=O)NC3CCCCC3)CC2)cc1`, the cytotoxicity was -6.7% (inactive). With `CC(C)(C)c1cc(CN2CCN(CCO)CC2)cc(C(C)(C)C)c1O` the cytotoxicity was -9.7% (inactive). With `Cc1cccc(-c2nnc3n2N=C(c2ccccc2Br)CS3)c1` the cytotoxicity was 15% (inactive). In the case of `CC1=C(C(=O)OCc2ccccc2)C(c2ccco2)C2=C(CC(C)(C)CC2=O)N1` (centres undefined), the cytotoxicity is reported as 22.7% (inactive). For `O=S(=O)(c1ccc(Oc2ccc(-c3nnco3)cc2)nc1)N1CCC(Cc2ccccc2)CC1`, the cytotoxicity was 62.7% (active). With `CCCCS(=O)(=O)/C=C\C=C/S(=O)(=O)CCCC` the cytotoxicity was 111% (active). For `Cc1noc(C)c1COC(=O)c1ccc2c(c1)OCCO2`, the cytotoxicity was 4.3% (inactive). In the case of `CCCc1nc2sc3c(c2c(=O)n1N)CCC3`, the cytotoxicity is reported as 3% (inactive). With `CCN(C(=O)CCS(=O)(=O)c1ccc(Br)cc1)c1ccc2c(c1)OCO2` the cytotoxicity was 8.6% (inactive). With `c1coc(CNc2ncnc3sc4c(c23)CCCCC4)c1` the cytotoxicity was -10.2% (inactive). With `Cc1cc(NC(=O)C2CCCN(S(=O)(=O)c3c(C)noc3C)C2)no1` (centres undefined) the cytotoxicity was 9.5% (inactive). With `Cn1c(Cc2ccccc2)nnc1SCC(=O)Nc1ccccc1N1CCOCC1` the cytotoxicity was 2.9% (inactive). In the case of `CCCn1c(SCC#N)nc2c(c1=O)C1(CCCC1)Cc1ccccc1-2`, the cytotoxicity is reported as 47.8% (inactive). For `CCc1cccc(NC(=O)C2CCCN(S(=O)(=O)c3c(C)[nH]c(=O)[nH]c3=O)C2)c1` (centres undefined), the cytotoxicity was -1.3% (inactive). In the case of `O=C(Nc1ccccc1)N(CCN1CCOCC1)Cc1ccccc1F`, the cytotoxicity is reported as -7.5% (inactive). In the case of `Cc1cc(C)c2cc(C#N)c(SCC(=O)NCC3CCCO3)nc2c1` (centres undefined), the cytotoxicity is reported as -15.1% (inactive). With `Cc1cc(C(=O)Nc2sc3c(c2C#N)CCC3)no1` the cytotoxicity was 53.5% (active). In the case of `c1ccc(Nc2nc(N3CCCCC3)nc(N3CCNCC3)n2)cc1`, the cytotoxicity is reported as 71.8% (active). With `CCCSc1nc(C)cc(=O)[nH]1` the cytotoxicity was 1.4% (inactive). In the case of `CCN(C(=O)CSc1nc2nc(C)cc(C)n2n1)c1cccc(C)c1`, the cytotoxicity is reported as -9% (inactive). With `COc1cc(NC(=O)C2CCCC2)c(OC)cc1Cl` the cytotoxicity was -20.5% (inactive). In the case of `CCCCn1c(CCC(=O)O)ccc1-c1cccs1`, the cytotoxicity is reported as -30.1% (inactive). In the case of `Cc1cc(C(=O)NCCCN2CCN(C3CCCCC3)CC2)n(-c2ccccc2)n1`, the cytotoxicity is reported as 1.4% (inactive). With `CC(=O)Nc1ccc(S(=O)(=O)N2CCSC2c2ccccc2Cl)cc1` (centres undefined) the cytotoxicity was 3.4% (inactive). For `CC1(N2CCOCC2)CC2(O)C(=[N+]1[O-])CCc1c2no[n+]1[O-]` (centres undefined), the cytotoxicity was 60.2% (active). For `Cc1ccccc1-c1nnc2s/c(=C\c3ccc(N(C)C)cc3)c(=O)n12`, the cytotoxicity was 2.2% (inactive). For `O=C(Nc1ccc2oc(-c3ccccc3F)nc2c1)c1ccc2c(c1)OCCO2`, the cytotoxicity was 46.2% (inactive). In the case of `Cc1nc(CNS(=O)(=O)c2ccc3c(c2)OCCO3)cs1`, the cytotoxicity is reported as -11.4% (inactive). With `COc1ccc(N2C(=O)CC(N3CCN(C4CCc5ccccc5C4)CC3)C2=O)cc1` (centres undefined) the cytotoxicity was -10.3% (inactive). For `CCOc1ccc(NS(=O)(=O)c2ccc3[nH]c(=O)oc3c2)cc1`, the cytotoxicity was -0.3% (inactive). With `CCOc1nc(-c2ccccc2)ccc1-c1noc(-c2cccnc2)n1` the cytotoxicity was -30.6% (inactive). With `CCCCn1c(NC(C)=O)c(C#N)c2nc3ccccc3nc21` the cytotoxicity was -2.1% (inactive). In the case of `COc1ccc(CN2CCN(S(=O)(=O)c3ccccc3)CC2)c(OC)c1`, the cytotoxicity is reported as -0.4% (inactive). With `Cc1c(C(=O)OC2CCCCC2)[nH]c2c1C(=O)CC(C)(C)C2` the cytotoxicity was -3.5% (inactive). For `CSCCC(C(=O)Nc1ccc2c(c1)OCO2)N1C(=O)c2ccccc2C1=O` (centres undefined), the cytotoxicity was 0.6% (inactive). With `CN1CCN(CCC(=O)N2c3ccccc3Sc3ccc(Cl)cc32)CC1` the cytotoxicity was 17.5% (inactive). In the case of `Cc1noc(C(=O)Nc2sc3c(c2C#N)CCC3)c1Cl`, the cytotoxicity is reported as 19% (inactive). For `C=CCNc1nc(NCc2ccccc2)c(C#N)c2c1CN(C)CC2`, the cytotoxicity was 14.5% (inactive). For `CCOc1ccc2[nH]c(=O)c(CN(Cc3cccs3)Cc3nnnn3C(C)(C)C)cc2c1`, the cytotoxicity was 31.8% (inactive). With `O=C(c1ccccc1)N1CCCCC(Sc2nnnn2-c2ccccc2)C1=O` (centres undefined) the cytotoxicity was -6.2% (inactive). In the case of `COc1ccc(S(=O)(=O)N2CCN(S(=O)(=O)c3ccc4c(c3)OCCO4)CC2)cc1C`, the cytotoxicity is reported as -3.8% (inactive). For `CCOc1ccccc1C(=O)N1CCN(c2cccc(Cl)c2)CC1`, the cytotoxicity was 62.2% (active). With `CCCn1nc(NC(=O)c2cccs2)c2cc3cc(OC)ccc3nc21` the cytotoxicity was -7.4% (inactive). For `N#Cc1ccccc1Cn1c(=O)n(Cc2ccc(C(=O)NCc3ccco3)cc2)c(=O)c2ccccc21`, the cytotoxicity was 7.9% (inactive). With `COCCn1c(C)cc(C(=O)COC(=O)CCc2ccc(S(=O)(=O)N3CCOCC3)cc2)c1C` the cytotoxicity was -9.3% (inactive). With `COC(=O)c1ccc(C)c(NC(=O)CN(c2ccc3c(c2)OCO3)S(C)(=O)=O)c1` the cytotoxicity was -6.6% (inactive). With `O=C(Nc1ccc2oc(-c3cccnc3)nc2c1)c1cccnc1` the cytotoxicity was 7.7% (inactive). In the case of `CC(C)CC(=O)Nc1ccc(F)c(Cl)c1`, the cytotoxicity is reported as -0.2% (inactive).
